Of roughly 8,800 targets only a part is listed; those with a hit were picked by preference. About 0.5% of all pairs of compound and target were hits. Values without a mark were called inactive.
Columns and labels:
Experiment in all cases: log2 fold change, soluble protein after heating vs DMSO (PISA); higher = thermal stabilisation; K562 lysate, 10 uM; active = over 0.2 and 3.5 SD of the protein, either way, in both replicates (recomputed)
erlotinib = compound: C#Cc1cccc(Nc2ncnc3cc(OCCOC)c(OCCOC)cc23)c1 [erlotinib]
In short: (§1)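 Following dounce homogenisation of K562 pellets in PBS pH 7.4 with 1 mM MgCl2, crude extract at 1 mg/mL protein was incubated for 30 min with 10 μM compound. Aliquots were then heated for 3 min over 48°C-58°C and pooled, NP-40 was added to 0.5% at 4°C, and soluble protein was recovered as the supernatant at 21,000xg for 90 min. Channel-sum-equalised TMTpro 16plex LC-MS/MS quantified this protein. Each value, from duplicates, is a log-two fold change in thermal stability relative to solvent controls.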

[1] = compound: C/C(=N\NC(=O)C1=CC(=CC=C1)S(=O)(=O)N2CCOCC2)/C3=C(C=CC(=C3)Cl)O
In short: as §1

[2] = compound: C1=CC(=CC=C1C2=NC3=C(N2)C=C(C=C3)C(=O)N)OC4=CC=C(C=C4)Cl
In short: as §1

[3] = compound: C1=CC2=C(C=CC(=C2)/C=C\3/C(=O)NC(=NCC4=CC=CS4)S3)N=C1
In short: as §1

[4] = compound: C1=CC2=NC=CN=C2C=C1/C=C/3\C(=O)NC(=O)S3
In short: as §1

[5] = compound: C1=CC=C(C=C1)C2=NC(=C(N2)C3=CC=NC=C3)C4=CC(=C(C=C4)Cl)O
In short: as §1

[6] = compound: C1=CC=C2C(=C1)C3=NNC4=CC=CC(=C43)C2=O
In short: as §1

[7] = compound: C1CCN(C1)C(=O)NC2=CC=CC(=C2)NC3=NC=C(C(=N3)NCCC4=CN=CN4)Br
In short: as §1

[8] = compound: C1CN(CCC1(CC2=CC=C(C=C2)Cl)N)C3=NC=NC4=C3C=CN4
In short: as §1

IRAK-1-4 Inhibitor I = compound: C1COCCN1CCN2C3=CC=CC=C3N=C2NC(=O)C4=CC(=CC=C4)[N+](=O)[O-] [IRAK-1-4 Inhibitor I]
In short: as §1

ibrutinib = compound: C=CC(=O)N1CCC[C@@H](n2nc(-c3ccc(Oc4ccccc4)cc3)c3c(N)ncnc32)C1 [ibrutinib]
In short: as §1

[9] = compound: CC(=O)c1cnc2ccc(-c3cc(Cl)c(O)c(Cl)c3)nc2c1N[C@H]1CC[C@H](CN(C)C)CC1
In short: as §1

ralimetinib = compound: CC(C)(C)Cn1c(N)nc2ccc(-c3[nH]c(C(C)(C)C)nc3-c3ccc(F)cc3)nc21 [ralimetinib]
In short: as §1

[10] = compound: CC(C)(O)CC(=O)NCCn1ccc2ncnc(Nc3ccc(Oc4cccc(C(F)(F)F)c4)c(Cl)c3)c21
In short: as §1

[11] = compound: CC(C)C1=C2N=C(C=C(N2N=C1)NCC3=CC=CC=C3)NCCCCCCN
In short: as §1

[12] = compound: CC1=C(C(CC(=O)N1)C2=CC=C(C=C2)C(F)(F)F)C(=O)NC3=C(C=C4C(=C3)C=NN4)F
In short: as §1

[13] = compound: CC1=C(C2=C(C=C1)C(=O)C3=CC=CC=C3N2CCCN)C
In short: as §1

[14] = compound: CC1=C(C=C(C=C1)NC(=O)C2=CC(=CC=C2)C(C)(C)C#N)NC3=CC4=C(C=C3)N=CN(C4=O)C
In short: as §1

[15] = compound: CC1=C(C=C(C=C1)NC(=O)C2=CC(=CC=C2)N(C)C)NC(=O)C3=CC=C(C=C3)O
In short: as §1

[16] = compound: CC1=CC=C(C=C1)SC2=C3C=C(SC3=CN=C2)C(=O)N
In short: as §1

Chain of UniProt Q96JC1 (Q96JC1 whole entry, looked up): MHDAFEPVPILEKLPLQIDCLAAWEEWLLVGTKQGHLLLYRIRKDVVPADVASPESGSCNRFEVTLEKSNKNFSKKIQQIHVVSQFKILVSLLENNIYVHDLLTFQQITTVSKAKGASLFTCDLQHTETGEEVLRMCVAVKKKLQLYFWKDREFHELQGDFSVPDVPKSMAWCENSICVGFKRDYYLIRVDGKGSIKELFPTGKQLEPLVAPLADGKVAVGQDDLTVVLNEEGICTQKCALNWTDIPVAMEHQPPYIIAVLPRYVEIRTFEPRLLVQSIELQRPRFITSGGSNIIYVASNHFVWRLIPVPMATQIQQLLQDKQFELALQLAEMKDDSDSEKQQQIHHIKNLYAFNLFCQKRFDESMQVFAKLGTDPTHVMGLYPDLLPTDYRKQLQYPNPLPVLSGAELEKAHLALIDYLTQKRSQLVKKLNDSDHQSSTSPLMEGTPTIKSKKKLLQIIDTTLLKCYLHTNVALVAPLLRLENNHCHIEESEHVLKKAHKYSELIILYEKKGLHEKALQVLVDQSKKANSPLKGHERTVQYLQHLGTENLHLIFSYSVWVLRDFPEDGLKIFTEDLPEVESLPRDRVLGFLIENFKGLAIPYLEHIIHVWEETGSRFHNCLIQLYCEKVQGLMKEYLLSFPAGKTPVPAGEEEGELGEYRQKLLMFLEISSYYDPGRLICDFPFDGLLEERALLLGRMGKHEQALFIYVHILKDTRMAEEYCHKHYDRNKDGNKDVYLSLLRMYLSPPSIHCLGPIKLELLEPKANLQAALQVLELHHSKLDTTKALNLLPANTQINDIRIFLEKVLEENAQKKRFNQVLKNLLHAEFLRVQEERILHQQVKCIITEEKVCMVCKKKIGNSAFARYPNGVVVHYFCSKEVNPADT
Chain of UniProt A4D1P6 (A4D1P6 whole entry, looked up): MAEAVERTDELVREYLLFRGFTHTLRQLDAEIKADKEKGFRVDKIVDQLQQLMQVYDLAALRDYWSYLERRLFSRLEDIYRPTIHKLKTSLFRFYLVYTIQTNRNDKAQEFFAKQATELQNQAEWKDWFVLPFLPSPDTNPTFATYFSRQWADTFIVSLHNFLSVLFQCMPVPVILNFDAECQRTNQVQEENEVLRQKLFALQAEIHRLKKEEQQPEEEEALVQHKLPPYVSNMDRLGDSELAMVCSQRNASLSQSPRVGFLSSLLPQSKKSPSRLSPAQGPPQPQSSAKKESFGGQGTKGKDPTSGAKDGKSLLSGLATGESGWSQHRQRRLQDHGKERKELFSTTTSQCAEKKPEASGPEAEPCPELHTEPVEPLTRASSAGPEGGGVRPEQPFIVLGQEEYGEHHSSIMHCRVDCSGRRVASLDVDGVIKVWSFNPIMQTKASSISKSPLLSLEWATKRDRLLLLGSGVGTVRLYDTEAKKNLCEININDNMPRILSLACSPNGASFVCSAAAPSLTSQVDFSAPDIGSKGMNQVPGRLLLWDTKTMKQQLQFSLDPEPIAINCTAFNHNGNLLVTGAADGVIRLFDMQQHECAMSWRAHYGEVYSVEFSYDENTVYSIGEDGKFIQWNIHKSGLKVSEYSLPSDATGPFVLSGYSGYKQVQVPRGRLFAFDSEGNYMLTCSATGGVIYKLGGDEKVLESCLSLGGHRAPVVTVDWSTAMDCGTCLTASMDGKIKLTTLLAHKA
Chain of UniProt Q70J99 (Q70J99 whole entry, looked up): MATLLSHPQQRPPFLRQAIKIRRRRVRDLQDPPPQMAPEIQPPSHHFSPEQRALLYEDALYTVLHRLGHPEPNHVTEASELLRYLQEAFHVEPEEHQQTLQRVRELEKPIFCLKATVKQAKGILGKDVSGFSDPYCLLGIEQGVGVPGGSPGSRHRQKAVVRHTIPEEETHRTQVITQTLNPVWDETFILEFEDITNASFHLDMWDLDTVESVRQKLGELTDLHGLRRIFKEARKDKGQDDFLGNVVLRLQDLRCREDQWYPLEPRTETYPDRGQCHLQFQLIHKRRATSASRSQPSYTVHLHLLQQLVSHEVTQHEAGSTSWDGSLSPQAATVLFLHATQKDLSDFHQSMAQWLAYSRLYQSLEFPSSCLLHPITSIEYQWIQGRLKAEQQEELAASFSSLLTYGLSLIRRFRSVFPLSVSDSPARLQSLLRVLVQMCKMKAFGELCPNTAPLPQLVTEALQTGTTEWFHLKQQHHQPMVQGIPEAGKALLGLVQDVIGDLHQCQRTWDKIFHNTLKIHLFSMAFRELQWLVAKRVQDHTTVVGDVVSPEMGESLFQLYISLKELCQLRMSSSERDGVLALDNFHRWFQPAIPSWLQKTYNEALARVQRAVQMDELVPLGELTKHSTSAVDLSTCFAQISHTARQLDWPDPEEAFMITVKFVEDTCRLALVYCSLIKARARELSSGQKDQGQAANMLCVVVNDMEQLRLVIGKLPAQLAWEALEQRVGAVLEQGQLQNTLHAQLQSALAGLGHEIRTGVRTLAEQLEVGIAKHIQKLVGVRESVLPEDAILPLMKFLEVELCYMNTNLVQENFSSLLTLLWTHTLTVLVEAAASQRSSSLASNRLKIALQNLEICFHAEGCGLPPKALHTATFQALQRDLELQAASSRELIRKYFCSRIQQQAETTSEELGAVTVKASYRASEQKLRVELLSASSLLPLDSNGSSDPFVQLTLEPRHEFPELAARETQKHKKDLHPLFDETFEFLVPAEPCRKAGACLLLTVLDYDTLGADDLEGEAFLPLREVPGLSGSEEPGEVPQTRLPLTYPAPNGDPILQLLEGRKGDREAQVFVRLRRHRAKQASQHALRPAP
Chain of UniProt Q9UN37 (Q9UN37 whole entry, looked up): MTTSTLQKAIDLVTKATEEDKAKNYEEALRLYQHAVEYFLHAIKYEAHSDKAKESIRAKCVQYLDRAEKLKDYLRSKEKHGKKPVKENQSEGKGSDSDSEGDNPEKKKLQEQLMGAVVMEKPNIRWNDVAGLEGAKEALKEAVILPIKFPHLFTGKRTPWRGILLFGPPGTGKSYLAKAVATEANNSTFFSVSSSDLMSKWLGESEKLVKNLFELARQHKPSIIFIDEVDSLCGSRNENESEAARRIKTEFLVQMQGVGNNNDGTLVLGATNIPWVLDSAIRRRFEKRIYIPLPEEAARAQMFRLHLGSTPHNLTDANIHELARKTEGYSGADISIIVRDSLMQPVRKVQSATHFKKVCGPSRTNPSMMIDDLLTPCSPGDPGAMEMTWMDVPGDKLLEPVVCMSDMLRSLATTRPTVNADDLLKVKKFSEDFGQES
Chain of UniProt Q9NNW5 (Q9NNW5 whole entry, looked up): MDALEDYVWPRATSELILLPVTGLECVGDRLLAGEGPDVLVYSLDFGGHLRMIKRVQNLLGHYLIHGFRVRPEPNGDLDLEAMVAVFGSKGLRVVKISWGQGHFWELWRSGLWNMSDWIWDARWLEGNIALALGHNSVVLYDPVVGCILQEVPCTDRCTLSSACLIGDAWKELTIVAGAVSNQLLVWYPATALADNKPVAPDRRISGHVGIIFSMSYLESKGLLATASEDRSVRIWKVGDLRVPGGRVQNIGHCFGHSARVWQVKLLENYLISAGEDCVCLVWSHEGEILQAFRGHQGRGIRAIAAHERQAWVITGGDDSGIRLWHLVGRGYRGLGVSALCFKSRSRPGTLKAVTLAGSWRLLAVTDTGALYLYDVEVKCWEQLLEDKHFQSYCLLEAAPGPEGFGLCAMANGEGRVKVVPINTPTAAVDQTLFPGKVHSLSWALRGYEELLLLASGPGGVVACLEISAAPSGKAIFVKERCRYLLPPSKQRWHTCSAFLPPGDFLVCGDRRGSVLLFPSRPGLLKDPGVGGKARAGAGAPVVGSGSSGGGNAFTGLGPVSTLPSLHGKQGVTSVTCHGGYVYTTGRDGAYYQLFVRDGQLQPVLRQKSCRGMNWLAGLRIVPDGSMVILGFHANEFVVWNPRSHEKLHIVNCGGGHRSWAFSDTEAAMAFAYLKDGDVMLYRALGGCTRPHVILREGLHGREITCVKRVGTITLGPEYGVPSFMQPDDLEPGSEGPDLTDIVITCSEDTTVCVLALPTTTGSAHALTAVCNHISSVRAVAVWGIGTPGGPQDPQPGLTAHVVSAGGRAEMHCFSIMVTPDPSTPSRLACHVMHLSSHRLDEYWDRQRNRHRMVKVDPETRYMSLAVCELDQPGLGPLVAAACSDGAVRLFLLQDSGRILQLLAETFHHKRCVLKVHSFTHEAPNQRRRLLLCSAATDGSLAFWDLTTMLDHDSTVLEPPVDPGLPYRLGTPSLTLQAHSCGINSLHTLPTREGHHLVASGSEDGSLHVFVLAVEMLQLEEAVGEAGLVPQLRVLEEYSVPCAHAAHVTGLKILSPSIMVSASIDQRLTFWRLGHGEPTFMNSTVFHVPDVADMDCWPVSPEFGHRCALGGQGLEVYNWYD
Chain of UniProt Q96AX1 (Q96AX1 whole entry, looked up): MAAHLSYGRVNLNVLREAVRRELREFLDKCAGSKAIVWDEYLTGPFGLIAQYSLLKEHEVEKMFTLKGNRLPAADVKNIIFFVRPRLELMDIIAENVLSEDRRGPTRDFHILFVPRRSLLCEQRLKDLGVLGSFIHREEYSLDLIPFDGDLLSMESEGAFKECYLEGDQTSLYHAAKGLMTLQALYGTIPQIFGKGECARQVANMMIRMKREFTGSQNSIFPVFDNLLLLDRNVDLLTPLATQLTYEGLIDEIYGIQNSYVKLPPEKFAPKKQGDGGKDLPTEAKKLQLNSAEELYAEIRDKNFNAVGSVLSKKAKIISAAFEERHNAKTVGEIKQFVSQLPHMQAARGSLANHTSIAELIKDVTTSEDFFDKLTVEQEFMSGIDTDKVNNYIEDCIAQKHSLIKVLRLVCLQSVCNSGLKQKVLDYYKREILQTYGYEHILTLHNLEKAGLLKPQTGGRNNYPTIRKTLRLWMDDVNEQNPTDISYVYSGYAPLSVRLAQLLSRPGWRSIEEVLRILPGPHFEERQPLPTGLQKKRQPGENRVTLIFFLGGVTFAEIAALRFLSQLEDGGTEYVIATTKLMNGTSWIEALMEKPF
Chain of UniProt Q9BRT2 (Q9BRT2 whole entry, looked up): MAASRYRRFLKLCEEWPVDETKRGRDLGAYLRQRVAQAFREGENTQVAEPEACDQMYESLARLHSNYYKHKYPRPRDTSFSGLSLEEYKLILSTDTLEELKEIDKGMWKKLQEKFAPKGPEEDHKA

Target	log2 fold change (erlotinib)	log2 fold change [1]	log2 fold change [2]	log2 fold change [3]	log2 fold change [4]	log2 fold change [5]	log2 fold change [6]	log2 fold change [7]	log2 fold change [8]	log2 fold change (IRAK-1-4 Inhibitor I)	log2 fold change (ibrutinib)	log2 fold change [9]	log2 fold change (ralimetinib)	log2 fold change [10]	log2 fold change [11]	log2 fold change [12]	log2 fold change [13]	log2 fold change [14]	log2 fold change [15]	log2 fold change [16]
YME1L1 (UniProt Q96TA2)	0.018	-0.136	-0.029	0.026	0.053	0	0.011	-0.006	0.041	0.033	-0.04	-0.008	-0.006	-0.043	0	-0.04	0.003	0.005	0.054	-0.087
ZHX1 (UniProt Q9UKY1)	0.02	-0.094	0.082	0.051	-0.027	-0.027	-0.077	-0.119	0.026	-0.055	-0.026	0.015	-0.007	0.034	0.127	0.109	-0.144	-0.053	0.024	-0.013
VPS39 (UniProt Q96JC1)	0.015	-0.022	-0.005	-0.003	-0.002	0.015	-0.007	-0.034	0.031	0.019	0	0.021	-0.012	-0.056	-0.004	0.014	0	0.016	-0.014	-0.005
ZNF598 isoform 3 (UniProt Q86UK7)	-0.001	-0.003	0.007	-0.007	-0.045	0.006	-0.064	-0.036	-0.002	0.029	0.032	-0.007	-0.001	-0.017	0.013	0.019	0.005	-0.001	-0.004	0
UQCC2 (UniProt Q9BRT2)	0.037	0.044	-0.039	0.06	0.001	-0.007	0	-0.05	-0.023	0.016	0.054	0	0.006	0.01	0.018	-0.022	0.016	0.007	-0.016	-0.012
WDR91 (UniProt A4D1P6)	0.02	0.04	-0.019	0.038	-0.034	0.002	0.019	-0.011	-0.007	-0.013	0.05	0.011	0.026	-0.002	-0.026	-0.013	-0.009	-0.046	0.043	0.002
VPS4A (UniProt Q9UN37)	0.051	0.005	-0.076	0.043	-0.014	-0.017	-0.15	0.029	-0.037	-0.037	0.001	0	0.013	0.035	0	-0.035	-0.046	-0.039	0.045	0.025
VPS13C (UniProt Q709C8)	-0.007	-0.003	0.038	0.008	0.017	-0.013	-0.021	0.042	-0.012	0.004	-0.011	0.005	0.02	0.006	-0.001	0.251 (active)	-0.066	0.041	-0.007	-0.053
UNC13D (UniProt Q70J99)	0.019	0.023	-0.049	0.02	0.025	-0.007	-0.009	0.005	0.013	0.022	-0.043	-0.005	0.031	-0.014	0.018	0.016	0.015	0.012	0.025	-0.015
VPS11 (UniProt Q9H270)	0.049	-0.037	0.014	0.034	0.014	0.011	-0.053	0.003	-0.002	-0.031	-0.002	0.025	0.033	-0.025	0.001	0.003	0.031	0.026	-0.03	-0.002
VANGL1 (UniProt Q8TAA9)	0	-0.043	-0.088	0.022	-0.149	-0.377	-0.01	-0.072	0.004	0.182	0.08	-0.041	-0.317 (active)	0.183	0.037	0.007	-0.109	-0.062	-0.066	0.007
WDR6 (UniProt Q9NNW5)	0.001	0.01	0.002	0.026	-0.01	0	-0.014	-0.02	0.021	-0.011	0.008	0.008	0.018	-0.017	-0.032	-0.012	-0.019	0.011	0.022	0.017
ZZEF1 (UniProt O43149)	0.008	-0.019	-0.012	0.019	-0.012	-0.009	-0.017	-0.011	-0.009	0.017	0.018	-0.009	-0.002	-0.057	-0.014	-0.005	-0.063	0.023	0.009	-0.005
WRB (UniProt O00258)	-0.043	0.208	0.027	0.002	-0.009	-0.002	0.049	0.051	-0.064	0.101	0.045	-0.043	-0.095	-0.255	-0.024	-0.025	-0.141	0.063	-0.004	-0.024
VPS33A (UniProt Q96AX1)	0.024	0.005	0.024	0.035	0.018	-0.006	-0.023	-0.025	0.036	0.015	0.024	-0.01	0.039	0.005	-0.003	0.008	0.013	0.013	0.043	-0.032
WIPI2 (UniProt Q9Y4P8)	-0.006	-0.042	-0.009	0.064	-0.037	-0.003	0.035	-0.054	-0.047	0.021	0.047	0.019	0.026	0.018	0.022	0.042	-0.018	0.006	-0.013	-0.003
